TDP1 cell noCPT: qHTS for Inhibitors of human tyrosyl-DNA phosphodiesterase 1 (TDP1): qHTS in cells in absence of CPT. AID 686978, 2013. DT40 Tdp1-/- hTDP1 cells, no CPT, ATP luminescence, 48 h. Potency, µM (highest dose often 46.2 µM), inactives show at the highest dose activity change, negative = growth inhibition, hits mostly inhibitors. 420,000 compounds, 15% hits; also: potency is read from the fitted curve at half-maximal effect; % is scaled to controls: 0 for no effect and ±100 for the full control effect; nearly all actives have a fitted effect of over 55% in size
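Chicken DT40 Tdp1-/- cells complemented with human TDP1, screened without camptothecin (DMSO vehicle only), 400 cells/well. Compounds pin-transferred, cells incubated at 37 °C for at least 48 hr. Growth read as ATP-dependent luminescence (CellTiter-Glo, 30 min at RT).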
ClpP mod: qHTS Assay for Activators of ClpP. AID 651965, 2013. 340,000 compounds, 1.9% hits. purified B. subtilis ClpP, FRET peptide cleavage, 20 min. Potency, µM (highest dose often 57.5 µM), inactives show at the highest dose activity change, negative = active. ATP-dependent Clp protease proteolytic subunit (Bacillus subtilis (strain 168)), P80244; active = well fitted falling curve with a large enough effect; inconclusive = small, poorly fitted or top-dose-only effect; inactive = no such curve, though single readings can be large or run the other way; also: potency is read from the fitted curve at half-maximal effect; the source files actives as falling curves though it sought activators and does not explain the sign; nearly all actives have a fitted effect of over 65% in size
Target sequence (P80244 whole entry, looked up): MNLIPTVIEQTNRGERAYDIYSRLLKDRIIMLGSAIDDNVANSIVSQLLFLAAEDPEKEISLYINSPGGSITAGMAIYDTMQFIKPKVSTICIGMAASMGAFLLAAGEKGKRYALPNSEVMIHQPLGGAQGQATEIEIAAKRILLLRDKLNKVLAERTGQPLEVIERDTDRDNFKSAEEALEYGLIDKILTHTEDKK
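Purified B. subtilis ClpP, 10 microg/mL final in Tris/HCl pH8 with KCl, BSA, glycerol and Tween-20, cleaved an Abz/nitrotyrosine-quenched decapeptide. Fluorescence (ex 320, em 430) was read at 0 and 20 min at room temperature. Delta was normalized to 5.8 microM ADEP and DMSO/no-enzyme controls.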
D3 ag: activates the human D3 dopamine receptor. P35462. D3R DiscoveRx beta-arrestin cells, luminescence, 90 min. max activation, %. 410,000 compounds, 0.58% hits. AID 652048; in the data active = max activation above about 30%; also: 0% is about no effect
Target sequence (P35462 whole entry, looked up): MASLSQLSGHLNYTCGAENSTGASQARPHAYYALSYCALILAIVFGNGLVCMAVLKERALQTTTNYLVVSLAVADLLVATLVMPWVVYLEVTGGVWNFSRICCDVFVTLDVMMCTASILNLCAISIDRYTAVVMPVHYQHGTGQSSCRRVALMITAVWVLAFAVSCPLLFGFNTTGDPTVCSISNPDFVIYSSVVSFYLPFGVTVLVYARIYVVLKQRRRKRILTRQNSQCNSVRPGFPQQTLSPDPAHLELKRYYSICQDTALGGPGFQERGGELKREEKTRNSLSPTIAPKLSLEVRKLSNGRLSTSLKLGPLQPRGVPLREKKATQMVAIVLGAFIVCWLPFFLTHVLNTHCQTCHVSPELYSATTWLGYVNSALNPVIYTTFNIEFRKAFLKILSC
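Cells at 1500/well, incubated overnight, then treated with pinned compounds (dopamine as control) for 90 min at 37 degrees C. DiscoveRx reagent added for 30 - 60 minutes at room temperature; luminescence read.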
DT40 TDP1 CPT: growth inhibition of DT40 Tdp1-/-;hTDP1 cells with camptothecin (screen for TDP1 inhibitors); Potency, µM (series often up to 46.2 µM), inactives show at the highest dose activity change, negative = growth inhibition, hits mostly inhibitors; chicken DT40 Tdp1-/-;hTDP1 cells + 20 nM CPT, ATP luminescence, 48 h; 420,000 compounds, 12% hits; also: potency is read from the fitted curve at half-maximal effect; % is scaled to controls: 0 for no effect and ±100 for the full control effect; nearly all actives have a fitted effect of over 55% in size
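Chicken DT40 Tdp1-/- cells complemented with human TDP1, 400 cells/well, exposed to compounds plus 20 nM camptothecin for at least 48 h at 37 C; viability read as ATP content by CellTiter-Glo luminescence.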
IL1B secr inh: blocks inflammasome-driven IL-1 beta release; THP-1 LPS/ATP IL-1B secretion, AlphaLISA, 16 h; stronger effect = lower value; 360,000 compounds, 4.7% hits; AID 743279; activity change, % at 57.5 µM; in the data active = activity change below about -50%; inconclusive = mostly about -30% to -49%; also: % is scaled to controls: 0 for no effect and ±100 for the full control effect
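Secreted IL-1B measured by AlphaLISA bead assay after 16 h compound exposure of THP-1 cells; compounds (final up to 57.5 uM) added 1 h before LPS (250 ng/mL) and ATP (1.25 mM) stimulation; lower signal means less secretion.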
DRD3 antagonist: antagonists of human D3 dopamine receptor; 360,000 compounds, 2.5% hits; P35462; D3R cells, DiscoveRx beta-arrestin luminescence, antagonist mode; stronger effect = lower value; max response, negative = inhibition, %; AID 652054; in the data active = max response below about -50%; inconclusive = no clear call, values can overlap the other calls; also: % is scaled to controls: 0 for no effect and ±100 for the full control effect
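Cells plated overnight at 1500 cells/well, then exposed to library compounds with dopamine controls for 90 minutes at 37 degrees C. DiscoveRx reagent added for 30–60 minutes at room temperature; luminescence read, quantitative HTS format.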
* hit, by the source's call; ? = inconclusive; . = no result shown. Only some compounds are listed: those with a hit (about 21% of all), similar ones and a draw of the others. Unless noted, calls follow the shape of the dose curve; as a rule, active = well fitted inhibition curve with a large enough effect; inconclusive = small, poorly fitted or top-dose-only effect; inactive = flat fitted curve, though single readings scatter.

SMILES	TDP1 cell noCPT	ClpP mod	D3 ag	DT40 TDP1 CPT	IL1B secr inh	DRD3 antagonist
Cc1cc2nnc(SCC(=O)Nc3cc(S(=O)(=O)N4CCOCC4)ccc3Cl)n2c2ccccc12	16µM*	32µM*	0	?	?	17
CS(=O)(=O)N1CCN(c2ccccc2NC(=O)c2ccc(-c3ccc(Br)cc3)o2)CC1	?	32µM*	-3	?	22	-22
O=C(CCSCCC(=O)Nc1c(F)c(F)c(F)c(F)c1F)Nc1c(F)c(F)c(F)c(F)c1F	?	-1%	1	-19%	-3	-6
Cc1sc(NC(=O)CN(Cc2ccccc2)C(=O)C(C)C)c(C(N)=O)c1C	1.2µM*	-2%	-1	1.8µM*	25	-3
COc1ccccc1-c1ncn(Cc2cccc(-c3ccccc3)c2)c1-c1cc(C)cc(C)c1	15µM*	?	-1	?	.	-26
O=c1c2ccccc2oc2ccc(C#CC3(O)CCCCC3)cc12	?	4%	15	?	0	23
COc1cc(OC)c(NC(=O)CCCn2nc(C)c3c(C)n(-c4ccccc4)nc3c2=O)cc1Cl	?	-1%	-2	?	.	.
CCc1ccc(-c2nc(SCC(=O)c3c(N)n(C4CC4)c(=O)[nH]c3=O)n[nH]2)cc1	-30%	0%	2	-11%	30	4
COc1ccc(CCNC(=O)c2ccc3c(c2)ncn3-c2ccc(C(C)C)cc2)cc1OC	18µM*	-2%	3	10µM*	.	.
Cc1onc(-c2ccccc2Cl)c1C(=O)Nc1cccc2nsnc12	?	329%	4	?	6	2
O=C(NCCN1CCOCC1)c1ccc(Cl)c(Cl)c1	4%	.	-23	24%	6	-20
Cc1oc(-c2ccc(Cl)cc2)nc1CN1CCC(C(=O)NCc2ccco2)CC1	?	-4%	-22	-23%	-21	-6
COC(=O)c1cccc(NC(=O)NC(=O)c2ccccc2Cl)c1	-13%	.	4	-5%	-14	11
O=C(Nc1ncccn1)C1=C(O)c2ccccc2S(=O)(=O)N1Cc1ccccc1	5%	0%	-5	-10%	-2	-9
COc1ccc(Cc2nn3c(-c4ccccc4OC)nnc3s2)cc1	?	-2%	6	-24%	-3	-10
COc1ccc(S(=O)(=O)NN(C)C(=O)c2nn(-c3ccccc3)ccc2=O)cc1	-2%	.	1	-1%	-12	12
CCCCC(=O)NC(NC(=S)N1CCCCCC1)C(Cl)(Cl)Cl (centres undefined)	13µM*	2%	1	13µM*	-5	-6
COC(=O)NC(=S)Nc1ccc(Oc2ccc(Cl)cc2)c(Cl)c1	?	0%	-57	?	27	?
O=C(Nc1cccc(Cl)c1)Nc1ccccc1C(=O)O	-14%	4%	6	-3%	-12	-3
CCCCc1c(C)c(C#N)c2nc3ccccc3n2c1Nc1c(C)n(C)n(-c2ccccc2)c1=O	16µM*	6%	0	23µM*	-13	-17
COc1cc2[nH]c(=O)n(CCC(=O)N3CCN(c4ccc(Cl)cc4)CC3)c(=O)c2cc1OC	-25%	-6%	-18	-21%	.	.
Cc1cc2nc(SCC(=O)Nc3ccccc3C(=O)O)[nH]c2cc1C	0%	.	3	-5%	40	7
O=C(O)c1ccc(N/N=C/c2ccnc3ccccc23)cc1	-29%	-1%	2	-29%	?	-14
CCCN(C(=O)COC(=O)CCOc1ccccc1C)c1c(N)n(Cc2ccccc2)c(=O)[nH]c1=O	-10%	2%	0	-11%	25	-12
CC(=O)C1C(=O)c2c(cccc2[N+](=O)[O-])C1=Nc1ccc(S(N)(=O)=O)cc1 (centres undefined)	?	1%	-3	18µM*	8	-9
SMILES	TDP1 cell noCPT	ClpP mod	D3 ag	DT40 TDP1 CPT	IL1B secr inh	DRD3 antagonist
COc1ccc2c(c1OC)C(=O)N1C2SC(C)(C)[C@H]1C(=O)NC1CC1 (some centres undefined)	2%	-15%	20	11%	22	-17
COc1cccc(N(C(=O)c2ccco2)c2nc(-c3sc(NC(=O)c4ccco4)nc3C)cs2)c1	15µM*	35%	32*	15µM*	3	77
Cc1nnc(N2CCC(C(=O)NCCc3ccccc3)CC2)c2nn(-c3ccccc3)c(C)c12	26µM*	-18%	-17	?	.	.
CCCSCCCNC(=O)C1CCN(c2nn3cc(-c4ccc(F)cc4)nc3s2)CC1	?	-1%	7	5.2µM*	.	.
Cc1cccn2c(=O)c3cc(C(=O)NC(C)c4ccccc4)c(=N)n(CCOCCO)c3nc12 (centres undefined)	26µM*	4%	-7	23µM*	.	.
CC1=CN(S(=O)(=O)c2ccc(C)cc2)C[C@@H]2[C@H]3CC[C@H](C3)[C@H]12	?	0%	-54	?	-17	-65*
C/C=C(\C)CN1CCN(c2ccc(C)cc2)CC1	-28%	-1%	-16	2%	6	-79*
CC(=O)c1cccc(Nc2nc(-c3ccccc3)nc3ccccc23)c1	?	-1%	-3	?	-22	8
N#Cc1ccc(S(=O)(=O)N2CCCCC2c2cc(C(=O)Nc3cccc4c3CCCC4)no2)cc1 (centres undefined)	?	0%	8	?	7	0
Cc1ccn2cc(C(=O)Nc3ccc4c(c3)OCCO4)nc2c1	-27%	4%	4	-24%	-89*	-26
Cc1ccc(-c2csc3n[nH]c(=S)n23)cc1	-2%	-3%	-2	-23%	0	-100*
CCC(C)C(=O)Nc1nc2ccc(OC)cc2s1 (centres undefined)	16µM*	.	5	?	-3	13
COc1c(Cl)cc(C(=O)NN)cc1Cl	?	.	-9	0%	86	-28
